Screens: PubChem BioAssay, Broad Institute
C diff growth – blocks growth of Clostridium difficile | Clostridium difficile clinical isolate growth, OD600, 24 h; active compounds read low | growth activity, negative = inhibition, % at 16 µg/mL (by protocol) | 86,000 compounds, 0.25% hits;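 active means mean growth activity at or below -80% and every replicate also at or below -80%; inconclusive means mean at or below -80% but some replicate above -80%; inactive means mean growth activity above -80%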;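 further: 0% = DMSO wells and -100% = levofloxacin 16 µg/mL wells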
T cruzi growth-1 – blocks T. cruzi growth in NIH3T3 culture; T. cruzi beta-gal in NIH3T3, GalScreen luminescence, 90 h; inhibition, % at 8.34 µM; 77,000 compounds, 5.9% hits; AID 624255;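 active means mean inhibition above about 93%, with at least 55% of replicates each passing it, limit read from the data, passing the limit was not always enough; inconclusive means only one of those two conditions holds; inactive means neither condition holds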
Pf Dd2 inh – blocks growth of Plasmodium falciparum Dd2 parasites. P. falciparum Dd2 growth, SYBR Green, 72 h; active compounds read low. activity change, % at 10 µM. 94,000 compounds, 2.3% hits. AID 1159554; in the data active means activity change below about -80%; inconclusive means no clear call, values can overlap the other calls
T cruzi growth-2 – inhibitors of T. cruzi proliferation; T. cruzi beta-gal in NIH3T3, GalScreen luminescence, 90 h; shares compounds with T cruzi growth-1; 5,600 compounds, 72% hits; inhibition, % at 8.35 µM; AID 651739;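 active means mean replicate inhibition above about 95% and at least 55% of replicates individually reaching it, limit read from the data; inconclusive means only one of the two criteria is met; inactive means neither criterion is met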
T cruzi growth-3 – Trypanosoma cruzi proliferation inhibition. shares compounds with T cruzi growth-1. T. cruzi beta-gal in NIH3T3, GalScreen luminescence, 90 h. inhibition, % at 2.09 µM. 5,600 compounds, 21% hits. AID 651740;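 active means mean inhibition above about 95%, with at least 55% of replicates also reaching it, limit read from the data; inconclusive means meets just one of the two conditions; inactive means meets neither condition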;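 further: plate controls were neutral control median for no effect and positive control median for full effect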
NIH3T3 tox – NIH/3T3 (mouse) viability loss | shares compounds with T cruzi growth-1 | NIH/3T3 viability, CellTiter-Glo ATP luminescence, 90 h | cytotoxicity (signal decrease), % at 8.35 µM | 5,600 compounds, 14% hits;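 active means mean signal decrease across replicates above about 35% based on untreated-well scatter, with enough replicates individually passing, limit read from the data; inconclusive means no rule stated though some were filed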;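 further: 0% = median of neutral control wells and 100% = median of positive control wells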
NIH3T3 tox 2 – kills mouse NIH/3T3 fibroblasts; shares compounds with T cruzi growth-1; NIH/3T3 viability, CellTiter-Glo ATP luminescence, 90 h; inhibition, % at 24.9 µM; 5,600 compounds, 56% hits;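 active means mean loss of cell viability signal at or above a set limit, and enough replicates individually reaching it; inconclusive means meets only the mean limit or only the replicate share; inactive means meets neither condition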;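 further: 0% = median of neutral control wells and 100% = median of positive control wells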
* hit, by the source's call; ? = inconclusive; . = no result shown; ! = a repeat was not active. The list is not random: actives were taken first. Their share in the collection is about 6.7%.

SMILES | C diff growth | T cruzi growth-1 | Pf Dd2 inh | T cruzi growth-2 | T cruzi growth-3 | NIH3T3 tox | NIH3T3 tox 2
O=C(NCC[C@@H]1CC[C@@H](NC(=O)C2CCOCC2)[C@H](CO)O1)c1ccc(F)cc1 | 3 | 28 | 8 | . | . | . | .
C[C@@H]1CN([C@H](C)CO)S(=O)(=O)c2ccc(C3=CCCCC3)cc2O[C@H]1CN(C)S(=O)(=O)c1ccc(F)cc1 | 15 | 122* | -57 | 103* | 82 | 42* | 88*
C[C@@H]1CN([C@@H](C)CO)C(=O)c2cc(NC(=O)Cc3ccccc3)ccc2O[C@H]1CN(C)Cc1ccc(C(=O)Nc2ccccc2N)cc1 | -2 | 56 | -67 | . | . | . | .
Cc1cccc(S(=O)(=O)N2CCCCN3[C@H](CO)[C@@H](c4ccc(C#C[C@@H](C)O)cc4)[C@@H]3C2)c1 | -2 | 66 | -34 | . | . | . | .
CCCNC(=O)[C@H]1[C@H](CO)[C@H]2Cn3c(ccc(-c4cccc(F)c4)c3=O)[C@H]2N1C(=O)CC | -8 | -25 | 15 | . | . | . | .
C[C@@H]1CN([C@H](C)CO)C(=O)c2cc(/C=C/c3ccccc3)cnc2O[C@@H]1CN(C)C(=O)NC1CCCCC1 | 4 | . | -46 | . | . | . | .
COc1ccc(CN(C)C[C@H]2OCCCC[C@H](C)Oc3ccc(NC(=O)Nc4ccccc4)cc3C(=O)N([C@H](C)CO)C[C@H]2C)cc1 | 10 | 104 | ? | . | . | . | .
COCC(=O)Nc1ccc2c(c1)OC[C@H](C)N(C(=O)c1ccccc1)C[C@@H](C)[C@@H](OC)CN(C)C2=O | . | 27 | -4 | . | . | . | .
O=C(C[C@@H]1CC[C@H]2NC[C@H](O)COC[C@@H]2O1)NCc1ccc(Oc2ccccc2)cc1 | -5 | -30 | 23 | . | . | . | .
O=C(C[C@H]1C=C[C@@H](NC(=O)Nc2cc(F)ccc2F)[C@H](CO)O1)NCc1ccncn1 | 2 | -13 | 7 | . | . | . | .
C[C@H]1CN([C@@H](C)CO)S(=O)(=O)c2ccc(/C=C/c3ccccc3)cc2O[C@H]1CN(C)C(=O)NC1CCCC1 | -2 | 102* | -66 | 99* | 73 | 34 | 102*
C[C@H](CO)N1C[C@H](C)[C@@H](CN(C)C(=O)Cc2ccccc2)OCCCC[C@H](C)Oc2ccc(NC(=O)Nc3ccccc3)cc2C1=O | . | 48 | 24 | . | . | . | .
CO[C@H]1CN(C)C(=O)c2ccc(NC(=O)Nc3cc(F)ccc3F)cc2OC[C@H](C)N(C(=O)c2cnccn2)C[C@@H]1C | . | 16 | -16 | . | . | . | .
C[C@@H]1CN([C@@H](C)CO)C(=O)c2cc(NC(=O)Nc3cccc4ccccc34)ccc2O[C@@H](C)CCCCO[C@@H]1CN(C)Cc1ccc2c(c1)OCO2 | . | 102* | -90* | 110* | 75 | 13 | 23
CCS(=O)(=O)Nc1ccc2c(c1)C(=O)N(C)[C@@H]1CC[C@@H](CC(=O)N[C@H]3CCN(Cc4ccccc4)C3)O[C@@H]1CO2 | . | -17 | . | . | . | . | .
COc1ccccc1CN1[C@H](CO)[C@@H](c2ccccc2)C12CN(C(C)=O)C2 | -6 | . | -47 | . | . | . | .
COc1ccc(S(=O)(=O)N(C)C[C@H]2Oc3ccc(NC(=O)Cn4cnnn4)cc3C(=O)N([C@@H](C)CO)C[C@H]2C)cc1 | -6 | 100* | -16 | 37 | -33 | 10 | 6
C[C@H]1CN([C@@H](C)CO)C(=O)c2cc(NC(=O)Nc3ccc(C(F)(F)F)cc3)ccc2O[C@H]1CN(C)CC1CC1 | 18 | 22 | -47 | . | . | . | .
O=C(C[C@H]1C[C@H]2c3cc(NC(=O)Nc4ccccc4F)ccc3O[C@H]2[C@@H](CO)O1)NC1CCCC1 | . | 24 | -21 | . | . | . | .
O=C(C[C@@H]1C=C[C@H](NC(=O)c2ccc3c(c2)OCO3)[C@H](CO)O1)NCc1ccc(Cl)cc1 | 2 | 47 | 17 | . | . | . | .
C[C@H](CO)N1C[C@H](C)[C@H](CN(C)Cc2cccnc2)Oc2cc(Br)ccc2S1(=O)=O | 3 | . | 0 | . | . | . | .
CCCNC(=O)N1[C@@H](C#N)[C@@H](c2ccc(C#Cc3cccc(F)c3)cc2)[C@@H]1CO | -15 | 100* | -66 | 103* | 93 | 21 | 50*
Cc1ccc(S(=O)(=O)Nc2ccc3c(c2)C(=O)N([C@@H](C)CO)C[C@H](C)[C@H](CN(C)S(=O)(=O)c2ccccc2)OCCCC[C@H](C)O3)cc1 | -14 | 111* | -75 | 106* | 79 | 9 | 8
C[C@@H]1CN([C@H](C)CO)S(=O)(=O)c2ccc(-c3ccccc3F)cc2O[C@@H]1CN(C)C | -1 | 49 | -1 | . | . | . | .
O=C(C[C@H]1C[C@@H]2c3cc(NC(=O)c4cccnc4)ccc3O[C@@H]2[C@@H](CO)O1)NCCN1CCCCC1 | . | 10 | 13 | . | . | . | .
SMILES | C diff growth | T cruzi growth-1 | Pf Dd2 inh | T cruzi growth-2 | T cruzi growth-3 | NIH3T3 tox | NIH3T3 tox 2
C[C@@H]1CCCCO[C@H](CN(C)C(=O)Nc2ccc(F)cc2)[C@@H](C)CN([C@H](C)CO)C(=O)c2cc(NC(=O)Cc3ccccc3)ccc2O1 | 1 | 55 | -1 | . | . | . | .
COc1ccc2c3c([nH]c2c1)[C@@H](CO)N(C(=O)c1ccc(F)cc1)CC31CN(C(=O)Nc2ccc(F)cc2)C1 | . | . | 37 | . | . | . | .
C[C@@H]1CN([C@@H](C)CO)C(=O)c2cc(NC(=O)CCC(F)(F)F)ccc2O[C@@H](C)CCCCO[C@@H]1CN(C)C | -2 | 46 | 17 | . | . | . | .
N#Cc1ccc(-c2ccc3c(c2)[C@@H]2[C@@H](CCN2C(=O)c2ccccc2F)[C@@H](CO)N3)cc1 | -2 | 102* | 8 | 103* | 82 | 21 | 50*
O=C(CN1CCOCC1)N[C@H]1CC[C@@H](CCNC(=O)C2CCCCC2)O[C@@H]1CO | -1 | . | 12 | . | . | . | .
COc1ccc(NC(=O)Nc2ccc3c(c2)C(=O)N([C@H](C)CO)C[C@H](C)[C@H](CN(C)Cc2ccc(Cl)c(Cl)c2)OCCCC[C@H](C)O3)cc1 | -1 | 126* | 14 | 95* | 114* | 5 | 16
N#Cc1cccc(-c2ccc([C@H]3[C@H]4CN(C(=O)Nc5cccc(F)c5)CCCCN4[C@H]3CO)cc2)c1 | 9 | 122* | -18 | 110* | 60 | -6 | -8
COc1ccccc1S(=O)(=O)N(C)C[C@@H]1OCc2ccccc2-c2c(n(C)c3ccccc23)C(=O)N([C@H](C)CO)C[C@H]1C | 0 | 52 | -70 | . | . | . | .
COCC(=O)Nc1ccc2c(c1)OC[C@H](C)N(Cc1cccc(F)c1)C[C@H](C)[C@@H](OC)CN(C)C2=O | -3 | . | -19 | . | . | . | .
CC(C)C#Cc1ccc2c(c1)O[C@@H](CN(C)Cc1ccccn1)[C@@H](C)CN([C@@H](C)CO)S2(=O)=O | 33 | 93 | -44 | . | . | . | .
Cc1noc(C)c1NC(=O)Nc1ccc2c(c1)C(=O)N([C@@H](C)CO)C[C@@H](C)[C@H](CN(C)S(=O)(=O)c1cn(C)cn1)OCCCC[C@@H](C)O2 | -6 | 15 | 34 | . | . | . | .
